# SW480 rerep: inducers of DNA re-replication in SW480 colon cancer cells. SW480 DNA re-replication, Hoechst DNA content imaging, 48 h. Potency, µM (series often up to 46.1 µM), inactives show top-dose re-replication activation, usual class: activators. 340,000 tested, 1.8% active; further: % of control where 0% means no effect; nearly all actives have a fitted effect of over 55% in size
#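 250 cells/well; 23 nL cpd via pin tool; 48 hr, 37 C, 5% CO2; Hoechst 40 min; imager read of total nuclear intensity, ex 405/em 500-530 nm.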
# PINK1 expr mod: changes PINK1 expression; 410,000 tested, 0.2% active; PINK1 immunofluorescence, high-content cytometry, 24 h; Potency, µM (doses to about 76.6 µM), inactives show at the highest dose activation (PINK1 increase), actives largely listed as activators; active means well fitted activation curve with a large enough effect; inconclusive means small, poorly fitted or top-dose-only effect; cell line not stated here; further: % of control where 0% means no effect; nearly all actives have a fitted effect of over 65% in size
#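 Stable cell line treated 24 h with compounds at 5 concentrations (CCCP controls), then fixed and immunostained for PINK1 plus nuclear and cell stains; PINK1 immunofluorescence quantified by laser-scanning microplate cytometry.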
# KB-V1 MDR tox: kills drug-selected multidrug resistant KB-V1 cells. Potency, µM (series often up to 46.1 µM), actives largely listed as cytotoxic. AID 1347076. 400,000 tested, 3.4% active. KB-V1 MDR cells viability, CellTiter-Glo, 72 h; further: on the % scale 0 is the no-effect control and ±100 the full control effect; nearly all actives have a fitted effect of over 60% in size
#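 qHTS viability screen in drug-selected KB-V1 MDR cells: 72 h compound treatment at 37 degrees C, ATP luminescence end point.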
# KB-3-1 tox: kills parental KB-3-1 adenocarcinoma cells. Potency, µM (highest dose often 46.1 µM), usual class: cytotoxic. AID 1347075. 400,000 tested, 1.4% active. KB-3-1 viability, CellTiter-Glo ATP luminescence, 72 h; further: on the % scale 0 is the no-effect control and ±100 the full control effect; nearly all actives have a fitted effect of over 60% in size
#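 KB-3-1 cells, DMEM (no phenol red) + 10% FBS; compound by pin transfer, 72 h, 37 °C. Readout: CellTiter-Glo luminescence after 10 min. Data normalized, curve-fitted.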
# MCF10A rerep: DNA re-replication induction in MCF 10a cells; MCF 10A DNA re-replication, Hoechst nuclear intensity, 48 h; Potency, µM (top dose mostly 46.1 µM), without a hit: at the top dose activity, positive = re-replication, usual class: activators; 350,000 tested, 2.9% active; further: % of control where 0% means no effect; nearly all actives have a fitted effect of over 50% in size
# Active calls of the source: *; i = inactive; ? = inconclusive; nt = not tested or not shown; [ ] = dose if it differs, or a comment. Hits are enriched below; roughly 6.7% of the tested compounds scored in any of these assays. Unless noted, the call rests on the fitted dose curve; in most records, active means well fitted curve in the direction sought with a large enough effect; inconclusive means small, poorly fitted or top-dose-only effect, or another doubt; inactive means no such curve, though single readings can be large; an effect the other way counts as inactive or inconclusive. Potency means the concentration at half of the fitted maximal effect.
SMILES,SW480 rerep,PINK1 expr mod,KB-V1 MDR tox,KB-3-1 tox,MCF10A rerep
C=CCn1c2ccccc2c(=O)c2cc(C#CC3(O)CCCCC3)ccc21,9.2µM*,3.4%,i,?,?
O=C(NCc1ccccc1Br)c1ccc2nc(N3CCCCC3)sc2c1,nt,0.2%,i,i,nt
COc1ccc(Cl)cc1NC(=O)c1cc(C)nn1-c1ccccc1,nt,3.0%,nt,nt,nt
COc1cccc(-c2c(-c3ccccc3OC)ncn2Cc2cccc(-c3ccccc3)c2)c1,nt,nt,13µM*,?,nt
Cc1ccc(OCC(=O)N2CCN(c3nnc(-c4ccccc4)c4ccccc34)CC2)cc1,?,0.9%[38.3 µM],4.11µM*,?,?
COc1ccc(Nc2nc(N3CCCCC3)c3ccccc3n2)cc1,6.9%,5.4%,20.6µM*,?,19.1%
O=C(c1cccn2c(=O)c3ccccc3nc12)N1CCN(c2ccccn2)CC1,-17.2%,-6.4%[38.3 µM],9.2µM*,i,-1.5%
CC(Oc1ccccc1)C(=O)Nc1ccccc1C(=O)OCc1cc(=O)n2nc(C3CC3)sc2n1 (stereo not drawn),nt,-1.8%,?,i,nt
Cc1ccc2c(ccc[n+]2CC(=O)c2ccccc2)c1,-3.1%,2.8%,i,i,-3.2%
CCN1C(=O)[C@H]2[C@@H](c3ccc(C)cc3)N[C@]3(CCCN(Cc4ccc(OC)cc4)C3=O)[C@H]2C1=O,nt,-0.2%,i,i,nt
O=[N+]([O-])c1ccc(/C=N/n2cnc3ccccc32)s1,4.11µM*,-0.7%,?,?,?
CCOC(=O)c1cc2c(nc1C)-c1cc(Cl)cc(Cl)c1OC2O (stereo not drawn),?,4.7%,i,i,18.4µM*
CCOC(=O)c1c(NC(=O)C(Sc2ccccc2)c2ccccc2)sc(C(=O)N(C)C)c1C (stereo not drawn),?,5.2%,2.91µM*,?,?
COc1ccc(NC(NC(=O)c2ccc(OC)cc2)C(Cl)(Cl)Cl)cc1 (stereo not drawn),0.2%,3.2%,?,i,1.6%
O=C(NCc1ccccc1)c1cccc(S(=O)(=O)NCc2ccccc2)c1,-37.9%,3.9%,16.4µM*,i,-9.4%
COc1ccc(-n2c(C)cc(C(=O)CN3CCC(C)CC3)c2C)cc1,-44.6%,2.1%,i,i,0.581µM*
COc1ccc(OC)c(-c2nnc3n2N=C(c2ccc(OC)c(OC4CCOC4)c2)CS3)c1 (stereo not drawn),?,2.5%,?,0.116µM*,?
Cc1cccc(C)c1-n1nnnc1-c1nc2cc(Br)ccc2[nH]c1=O,nt,1.8%,i,i,nt
Cn1c2nc(=O)n(-c3ccccc3)c(=O)c-2nc2c1CCCC2,nt,-0.2%,i,i,nt
Cc1ccc(N(CC(O)CON=C2c3ccccc3-c3ccccc32)S(C)(=O)=O)cc1 (stereo not drawn),13.6%,nt,23.1µM*,i,5.0%
CCN(CC)CCCNC(=O)c1cn(CC)c2ccc(S(=O)(=O)N3CCC(C)CC3)cc2c1=O,nt,-0.3%,i,i,nt
COc1cc(C(=O)Oc2ccccc2/C=N/NC(=O)c2ccc(Cl)cc2)cc(OC)c1OC,?,3.4%,?,5.17µM*,?
O=c1c(-c2ccccc2)nc2cnc(Nc3ccccc3)nc2n1C[C@H]1CCCO1,nt,5.9%,nt,nt,nt
CCOC(=O)N1CCN(c2ccccc2OC)CC1,-10.7%,0.5%,i,i,-2.0%
COc1cc(C2CC(=O)Nc3cc4c(cc32)OCCO4)cc(Br)c1OC (stereo not drawn),nt,3.9%,nt,nt,nt
SMILES,SW480 rerep,PINK1 expr mod,KB-V1 MDR tox,KB-3-1 tox,MCF10A rerep
COc1ccc(CNc2ncnc3c2[nH]c2ccccc23)cc1,96.9%,?,13µM*,i,?
O=C(c1cc2ccccc2cc1O)N1CCCC(C(F)(F)F)C1 (stereo not drawn),-0.8%,-0.4%,i,i,?
CCS(=O)(=O)c1ncc(N(Cc2ccco2)Cc2ccccc2F)c(C(=O)Nc2cccc(Cl)c2)n1,nt,0.1%,i,i,nt
Cc1ccc(NC2=C(NCCO)C(=O)c3ccccc3C2=O)cc1,?,-0.4%,i,?,19.2%
Cc1ccccc1OCCC(=O)N1CCN(S(=O)(=O)c2ccc(F)cc2)CC1,15.7%,-0.3%,nt,nt,4.6%
O=Cc1c[nH]c2ccc(S(=O)(=O)N3CCCCC3)cc12,nt,2.8%,i,i,nt
Clc1ccccc1Cn1nnc2c(NCCN3CCOCC3)ncnc21,-3.4%,0.8%[38.3 µM],20.6µM*,i,20.6%
Cc1ccc(-c2noc(CCC(=O)Nc3ccccc3C)n2)cc1,-0.7%,-0.3%[38.3 µM],16.4µM*,i,35.6%
COc1ccc(-c2sc3cc4c(cc3c2-c2ccc(OCCN3CCCCC3)cc2)OCO4)cc1,3.0%,-0.5%,i,i,?
Cc1cc(C(=O)COC(=O)c2ccccc2O)c(C)n1CC1CCCO1 (stereo not drawn),-14.5%,0.0%,?,i,11.7%
O=C(c1cnccn1)N1CCC2(CC1)CN(c1ncccn1)C2,nt,1.1%,nt,nt,nt
CCCn1c(SCC(=O)N2c3ccccc3CCc3ccccc32)nc2c1c(=O)n(C)c(=O)n2C,-2.3%,10.2%,4.11µM*,i,4.8%
CCOC(=O)/C(C#N)=C/c1cc2cc(C)c(C)cc2nc1Cl,-3.7%,7.3%,i,i,-10.6%
C=CCSc1nnc(NC(=O)CN2C(=O)NC3(CCCC3)C2=O)s1,-8.0%,6.8%,i,i,13.5%
Clc1ccc(CSc2nncn2-c2ccc3c(c2)OCCO3)cc1,20.6µM*,3.6%,?,13µM*,9.2µM*
Nc1c(C(=O)c2ccccc2)sc(Nc2ccc(Cl)c(Cl)c2)c1C(=O)Nc1ccccc1,nt,15.8µM*,?,i,nt
Cc1noc(NS(=O)(=O)c2ccc(N/C=C\C(=O)c3ccc(Br)cc3)cc2)c1C,-11.9%,0.2%,i,i,?
Cn1cc(-c2coc3c(C(=O)Nc4ccccc4)cccc23)cn1,nt,1.8%,10.3µM*,i,nt
CCn1nc(C(=O)NNC(=O)c2ccc(OC(F)F)cc2)c2ccccc2c1=O,-2.0%,-0.6%,16.4µM*,?,-2.3%
O=C(c1ccco1)N1CCN(C(=O)c2cc3sccc3n2Cc2ccccc2)CC1,-2.2%,-2.0%[38.3 µM],2.06µM*,?,-6.2%
